Experimental data published in PubChem BioAssay (NCATS).
Results filed as inconclusive are left out. Activity calls are given as the source filed them. Unless noted, the call rests on the fitted dose curve; in most records, active means well fitted curve in the direction sought with a large enough effect; inconclusive means small, poorly fitted or top-dose-only effect, or another doubt; inactive means no such curve, though single readings can be large; an effect the other way counts as inactive or inconclusive.

Columns and labels:
[1] = molecular target: Aldehyde dehydrogenase, mitochondrial (Homo sapiens) (UniProt P05091); assay: qHTS for Inhibitors of the Aldehyde Dehydrogenase Family (ALDH2) Confirmatory screens (AID 2061303; active means well fitted inhibition curve with a large enough effect; title and protocol of this record describe different tests; further: nearly all actives have a fitted effect of over 45% in size; further: potency means the concentration at half of the fitted maximal effect); conditions: ALDH inhibition qHTS; series mostly up to 45.4 µM
[2] = qHTS for Inhibitors of the Aldehyde Dehydrogenase Family (ALDH1A2, ALDH1A3, ALDH2, ALDH3A1) (AID 2061307); conditions: ALDH inhibition qHTS; series mostly up to 50.3 µM; further: nearly all actives have a fitted effect of over 50% in size
[3] = molecular target: Aldehyde dehydrogenase, mitochondrial (Homo sapiens) (UniProt P05091); assay: qHTS for Inhibitors of the Aldehyde Dehydrogenase Family (ALDH2) Primary screen (AID 2061308); conditions: ALDH2 enzyme inhibition qHTS, 1536-well; series mostly up to 56 µM; further: nearly all actives have a fitted effect of over 55% in size; further: potency means the concentration at half of the fitted maximal effect
[4] = molecular target: Retinaldehyde dehydrogenase 3 (Homo sapiens) (UniProt P47895); assay: qHTS for Inhibitors of the Aldehyde Dehydrogenase Family (ALDH1A3) Confirmatory screens (AID 2061311); conditions: ALDH inhibition qHTS; series mostly up to 46 µM; further: nearly all actives have a fitted effect of over 60% in size; further: potency means the concentration at half of the fitted maximal effect
[5] = molecular target: Retinal dehydrogenase 2 (Homo sapiens) (UniProt O94788); assay: qHTS for Inhibitors of the Aldehyde Dehydrogenase Family (ALDH1A2) Confirmation screens (AID 2061314); conditions: ALDH1A2 enzyme inhibition qHTS confirmation; series mostly up to 45.9 µM; further: nearly all actives have a fitted effect of over 65% in size; further: potency means the concentration at half of the fitted maximal effect
[6] = molecular target: Aldehyde dehydrogenase 1A1 (Homo sapiens) (UniProt P00352); assay: qHTS for Inhibitors of the Aldehyde Dehydrogenase Family (ALDH1A1) Confirmatory screens (AID 2061316); conditions: ALDH inhibition qHTS; series mostly up to 47.3 µM; further: nearly all actives have a fitted effect of over 65% in size; further: potency means the concentration at half of the fitted maximal effect
[7] = molecular target: Retinaldehyde dehydrogenase 3 (Homo sapiens) (UniProt P47895); assay: qHTS for Inhibitors of the Aldehyde Dehydrogenase Family (ALDH1A3) Primary screen (AID 2061315); conditions: ALDH inhibition qHTS; series mostly up to 56 µM;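 further: plate controls were DMSO vehicle for no effect and reference inhibitor for full effect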
[8] = BET inhibitor-based combinations targeting novel dependencies in MECOM-rearranged (r) AML: SET-2 cell line (AID 2202231); conditions: SET-2 AML cells viability, CellTiter-Glo luminescence, 48 h; viability: stronger effect = lower value, concentration not given here;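 further: plate controls were DMSO treated cells for no effect and wells without cells for full effect; nearly all actives have a fitted effect of over 35% in size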
In short: (§1)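 Readout: CellTiter-Glo luminescence. Exposure: 48 h, 11 concentrations, 500 cells/well. Metric: AUC and within-line Z-AUC after DMSO/empty-well normalization.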

[9] = BET inhibitor-based combinations targeting novel dependencies in MECOM-rearranged (r) AML: OCI-AML3 cell line (AID 2202232); conditions: CellTiter-Glo luminescence, 48 h; Potency: OCI-AML3 viability; series mostly up to 46 µM;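 further: plate controls were DMSO vehicle wells for no effect and wells without cells for full effect; nearly all actives have a fitted effect of over 35% in size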
In short: as §1

[10] = BET inhibitor-based combinations targeting novel dependencies in MECOM-rearranged (r) AML: UCSD-AML1 cell line (AID 2202235); conditions: UCSD-AML1 AML cells viability, CellTiter-Glo, 48 h; series mostly up to 46 µM;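 further: plate controls were DMSO vehicle wells for no effect and blank wells for full effect; nearly all actives have a fitted effect of over 40% in size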
In short: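 Seeding density was 500 cells/well, and drug exposure lasted 48 hr under standard culture conditions. Read-out used CellTiter-Glo reagent with a 15 min room-temperature incubation before luminescence measurement; AUC and Z-AUC summarize the normalized responses.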

[11] = BET inhibitor-based combinations targeting novel dependencies in MECOM-rearranged (r) AML: AML-191 cell line (AID 2202236;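 further: plate controls were vehicle wells for no effect and wells without cells for full effect; nearly all actives have a fitted effect of over 35% in size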); conditions: AML-191 viability, CellTiter-Glo luminescence, 48 h; series mostly up to 46 µM
In short: as §1

[12] = BET inhibitor-based combinations targeting novel dependencies in MECOM-rearranged (r) AML: AML-194 cell line (AID 2202237;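 further: plate controls were vehicle wells for no effect and wells without cells for full effect; nearly all actives have a fitted effect of over 40% in size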); conditions: AML-194 (MECOM-r AML) viability, CellTiter-Glo, 48 h; series mostly up to 46 µM
In short: as §1

O=C1Nc2ccccc2/C1=C\c1cc(F)c(O)c(F)c1
active: Potency [3] 1.12 µM | Potency [4] 3.16 µM | Potency [5] 5.62 µM | Potency [6] 8.96 µM
inactive: Potency [1] | Potency [2]

O=C(O)c1cccc(-c2noc(-c3cccc(C(F)(F)F)c3)n2)c1
inactive: Potency [1] | Potency [3] | Potency [5] | Potency [6]
active: Potency [2] 0.956 µM | Potency [4] 0.504 µM

Cc1ccc(S(=O)(=O)NC(N)=NCCC[C@@H](NC(=O)CNC(=O)c2ccccc2)C(=O)Nc2cc(C(F)(F)F)ccc2Cl)cc1
inactive: Potency [1] | Potency [2] | Potency [3] | Potency [4] | Potency [5] | Potency [7] | Potency [6]

O=C(NN1CCCC1)NS(=O)(=O)c1ccc(Cl)cc1
inactive: Potency [1] | Potency [2] | Potency [3] | Potency [4] | Potency [5] | Potency [6]

Cc1ccc(C[C@@H](NS(=O)(=O)c2ccc(C(=O)O)cc2)C(=O)O)cc1
inactive: Potency [1] | Potency [2] | Potency [3] | Potency [4] | Potency [5] | Potency [7] | Potency [6]

O=C(O)c1ccc(O)c2ncc(N3CCCN(C4CCCC4)CC3)cc12
active: Potency [4] 14.2 µM
inactive: Potency [1] | Potency [2] | Potency [3] | Potency [5] | Potency [6]

O=C1c2ccccc2NC(c2ccc(-c3cccc([N+](=O)[O-])c3)o2)N1O (stereo unspecified)
active: Potency [1] 4.49 µM | Potency [2] 2.25 µM | Potency [3] 10 µM | Potency [4] 4.49 µM | Potency [5] 2.52 µM | Potency [6] 3.18 µM
inactive: Potency [7]

FC(F)(F)c1cccc(N2CCN(C(=S)Nc3nccc4cccnc34)CC2)c1
active: Potency [1] 11.3 µM | Potency [2] 28.2 µM | Potency [3] 7.94 µM | Potency [4] 11.3 µM | Potency [5] 10.1 µM | Potency [6] 7.98 µM

NC(=O)C1CCN(c2ncc(-c3ccc4c(c3)OCCO4)s2)CC1
active: Potency [1] 0.896 µM | Potency [2] 7.12 µM | Potency [4] 7.98 µM | Potency [5] 8.96 µM | Potency [6] 0.712 µM
inactive: Potency [3]

CN1CCc2sc(NC(=O)Cc3ccccc3)c(C(=O)Nc3ccc(Cl)cc3)c2C1
inactive: Potency [1] | Potency [2] | Potency [3] | Potency [4] | Potency [7]

N#Cc1c(C(=O)c2cccs2)no[n+]1[O-]
active: Potency [1] 3.98 µM | Potency [2] 2.24 µM | Potency [3] 0.282 µM | Potency [4] 1.59 µM | Potency [5] 3.16 µM | Potency [6] 0.225 µM

O=[N+]([O-])c1ccc(S(=O)(=O)c2ccc(Cl)cc2)nc1
active: Potency [1] 0.504 µM | Potency [2] 2.82 µM | Potency [3] 0.251 µM | Potency [4] 28.2 µM | Potency [5] 3.16 µM | Potency [6] 0.283 µM

Cc1ccc(-c2cc(C(=O)N3CCCCC3)c3ccccc3n2)cc1C
inactive: Potency [1] | Potency [2] | Potency [3] | Potency [4] | Potency [5] | Potency [7] | Potency [6]

COc1ccc(C2Nc3ccccc3C(=O)N2CCO)cc1COc1ccc(NC(C)=O)cc1 (stereo unspecified)
inactive: Potency [3] | Potency [7]
active: Potency [1] 2 µM | Potency [2] 3.18 µM | Potency [4] 10 µM | Potency [5] 14.2 µM | Potency [6] 22.5 µM

C[C@@](Cc1ccccc1)(C(=O)O)N1C(=O)c2ccc(C(=O)O)cc2C1=O
inactive: Potency [1] | Potency [2] | Potency [3] | Potency [4] | Potency [5] | Potency [7] | Potency [6]

Fc1cc(Nc2nc(-c3ccncc3)nc3ccccc23)ccc1N1CCCCC1
inactive: Potency [1] | Potency [2] | Potency [3] | Potency [7]
active: Potency [4] 11.3 µM | Potency [5] 0.712 µM | Potency [6] 3.57 µM

CCOc1cc(CNc2ccc(O)cc2)ccc1OCc1ccc(Cl)cc1
active: Potency [1] 10.1 µM | Potency [2] 11.3 µM | Potency [3] 3.16 µM | Potency [4] 1.01 µM | Potency [5] 0.504 µM | Potency [6] 6.34 µM

CC(=O)NCCC(=O)N[C@@H](CCC(N)=O)C(=O)N[C@@H](CO)C(=O)N[C@@H](CCC(N)=O)C(=O)N[C@@H](CCC(N)=O)C(=O)N[C@H](C(=O)N[C@@H](Cc1ccccc1)C(=O)N[C@]1(C)CCCCCCC=CCCC[C@@](C)(C(=O)N[C@@H](CCC(N)=O)C(=O)N[C@@H](CC(N)=O)C(N)=O)NC(=O)[C@H](CC(C)C)NC(=O)[C@H](CC(C)C)NC(=O)[C@@H](CCCNC(=N)N)NC(=O)[C@H](Cc2c[nH]c3ccccc23)NC(=O)[C@H](CC(C)C)NC(=O)[C@H](CC(N)=O)NC1=O)[C@H](C)O
inactive: Potency [1] | Potency [2] | Potency [3] | Potency [4] | Potency [5] | Potency [7] | Potency [6] | viability [8] 109% | Potency [9] | Potency [10] | Potency [11] | Potency [12]

OCc1cccc(-c2noc(-c3ccccc3F)n2)c1
inactive: Potency [1] | Potency [3] | Potency [5] | Potency [6]
active: Potency [2] 10.7 µM | Potency [4] 5.65 µM
